# The panel holds about 79,000 compounds, 15% with a hit somewhere; the sample as a whole holds those more often. Unmarked numbers belong to inactive results. Active and inactive are the calls of the source. No stated cut-off is given here; in the data, active means growth inhibition above about 70%; inactive means the rest.
# Assay: NCI Yeast Anticancer Drug Screen. Data for the rad52 strain (AID 147);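 further: 0% = growth of vehicle-treated control cultures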
# Details: S. cerevisiae rad52 mutant growth inhibition, active compounds read high
# Experimental: Growth inhibition of yeast strains with defined genetic alterations is measured as a screen for potential anti-cancer activity. Selected strains with alterations in DNA damage repair or cell cycle control were exposed to compounds and growth inhibition was measured relative to vehicle treated controls. The strain used in this assay is rad52
Compound,growth inhibition (at 1.2 µM) [%],growth inhibition (at 3.7 µM),growth inhibition (at 11.0 µM),growth inhibition (at 33.0 µM),growth inhibition (at 100.0 µM)
Cc1c(N)nc([C@H](CC(N)=O)NC[C@H](N)C(N)=O)nc1C(=O)N[C@H](C(=O)N[C@H](C)[C@@H](O)[C@H](C)C(=O)N[C@H](C(=O)NCCc1nc(-c2nc(C(=O)NCCC[S+](C)C)cs2)cs1)[C@@H](C)O)C(OC1OC(CO)C(O)C(O)C1OC1OC(CO)C(O)C(OC(N)=O)C1O)c1cnc[nH]1 (stereo not given in full),7,19%,54%,91% (active),96% (active)
COc1cc(O)c2c(O)c3c(c4c2c1[C@]1(C4)C(C)=CCCC1(C)C)[C@H](O)[C@@]1(O)CC(=O)C(C(N)=O)=C(O)[C@@]1(O)C3=O,-1,92% (active),98% (active),98% (active),95% (active)
O=c1oc2ccccc2c(O)c1C(c1ccc2c(c1)Cc1ccccc1-2)c1c(O)c2ccccc2oc1=O,-7,15%,19%,65%,96% (active)
C[C@]12CCc3nonc3C1CC[C@@H]1C2CC[C@]2(C)C(=O)CCC12 (stereo not given in full),4,5%,22%,36%,66%
CCOC(=O)C1([Se]c2ccccc2)CCCC1=O (stereo not given),11,28%,40%,53%,92% (active)
Nc1nc(N)c2c(Cl)c(CNc3ccc(C(=O)NC(CC(=O)O)C(=O)O)cc3)ccc2n1 (stereo not given),40,35%,52%,80% (active),91% (active)
CCNC(=O)OCC1C2=C(C(=O)C(C)=C(N)C2=O)N2CC3C(N3C)C12OC (stereo not given),4,25%,25%,63%,81% (active)
O=Cc1ccc(C(F)(F)F)cc1.[C-]#[O+].[C-]#[O+].[C-]#[O+].[Cr],9,17%,39%,65%,70% (active)
